Drawing on ChEMBL document CHEMBL3988442, “University of Dundee, Small-Polar-MMV Screening Library” (2021), this text covers PXC50 for 30 molecules.

This experiment deals with T1, Methionyl-tRNA synthetase, putative (Leishmania donovani (strain BPK282A1)) (UniProt E9BF75).
T1 sequence (whole entry): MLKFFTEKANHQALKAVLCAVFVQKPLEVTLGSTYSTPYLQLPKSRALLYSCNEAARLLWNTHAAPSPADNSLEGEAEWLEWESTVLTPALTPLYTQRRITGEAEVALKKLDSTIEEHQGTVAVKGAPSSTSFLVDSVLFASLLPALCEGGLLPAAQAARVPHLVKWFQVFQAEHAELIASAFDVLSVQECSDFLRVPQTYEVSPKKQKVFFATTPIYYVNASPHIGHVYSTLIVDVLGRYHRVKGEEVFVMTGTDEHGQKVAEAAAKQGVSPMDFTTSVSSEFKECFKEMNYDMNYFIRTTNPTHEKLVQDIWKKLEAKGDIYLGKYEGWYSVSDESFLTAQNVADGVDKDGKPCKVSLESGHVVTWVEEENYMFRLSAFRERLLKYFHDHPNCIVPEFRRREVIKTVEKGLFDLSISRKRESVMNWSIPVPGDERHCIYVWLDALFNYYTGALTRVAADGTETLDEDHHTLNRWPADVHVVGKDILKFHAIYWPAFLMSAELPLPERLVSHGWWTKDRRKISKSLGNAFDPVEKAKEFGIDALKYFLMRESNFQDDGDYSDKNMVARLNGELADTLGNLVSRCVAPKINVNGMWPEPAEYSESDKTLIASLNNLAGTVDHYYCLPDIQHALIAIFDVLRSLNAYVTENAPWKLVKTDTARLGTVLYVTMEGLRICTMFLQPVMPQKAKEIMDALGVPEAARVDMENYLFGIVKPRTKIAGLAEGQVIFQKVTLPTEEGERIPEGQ
In words: Leishmania donovani Methionine tRNA synthetase (LdMetRS):v7. Dose response assay. More on the design: conc 80 nM, time 150 minutes. Type of experiment: functional.

A value given as a limit tells only on which side of the number the result lay.

`CS(=O)(=O)N1CCN(c2ccc3ccc(C(=O)NC4CCCC4)cn23)CC1`: the PXC50 (BOTTOM 3.919126037, HILLSLOPE 1.949141012, MAX_EFFECT 63.17460317, TOP 66.86118232) came to 4.76 and the PXC50 (BOTTOM 4.67001684, HILLSLOPE 2.010919918, MAX_EFFECT 67.58893281, TOP 64.90205504) is 5.
Regarding `CCc1cc2c(NC(C(=O)O)C(C)C)nc(C)nc2s1` (stereo not given), the PXC50 is below 4 (MAX_EFFECT 5.866666667) and below 4 (MAX_EFFECT 8.994708995).
Regarding `O=C1CN(c2nc(-c3cccnc3)nc3sc4c(c23)CCCC4)CCN1`, the PXC50 was below 4 (MAX_EFFECT 24.0) and below 4 (MAX_EFFECT 26.98412698).
Regarding `Cc1cc(C)n(-c2nc(N(C)C)c3c4c(sc3n2)CCCC4)n1`, the PXC50 is, setting by setting: (BOTTOM 3.265302341, HILLSLOPE 1.809282706, MAX_EFFECT 78.125, TOP 100.0) 4.28; (BOTTOM 6.620107204, HILLSLOPE 2.145601955, MAX_EFFECT 79.8245614, TOP 100.0) 4.28.
For `Cc1cc(C(F)(F)F)nc(CCNc2nc(C)nc3sccc23)n1`, the PXC50 is, setting by setting: (MAX_EFFECT 8.838383838) below 4; (MAX_EFFECT 11.2244898) below 4.
Regarding `Nc1noc2ccc(-c3cnc4ccc(N5CCOCC5)nn34)cc12`, the PXC50 was below 4 (MAX_EFFECT 12.21374046) and below 4 (MAX_EFFECT 20.61403509).
For `Nc1noc2ccc(-c3cnc4ccc(NC5CC5)nn34)cc12`, the PXC50 is below 4 (MAX_EFFECT 22.39185751) and below 4 (MAX_EFFECT 25.87719298).
Turning to `O=C(NCC1CCCCC1)c1cc(=O)c2cc(O)ccc2o1`, the PXC50 (MAX_EFFECT 0.575815739) was below 4 and the PXC50 (MAX_EFFECT 4.306220096) was below 4.
For `CS(=O)(=O)N1CCN(c2ccc3ccc(C(=O)NCc4ccccc4)cn23)CC1`, the PXC50 is, setting by setting: (BOTTOM 9.61795032, HILLSLOPE 2.1052237, MAX_EFFECT 58.50091408, TOP 60.20064035) 4.73; (BOTTOM -0.0629, HILLSLOPE 2.117070317, MAX_EFFECT 53.11004785, TOP 51.4182088) 5.1.
In turn, `CC(C)C[C@H](N)CNc1cccnc1Oc1ccc(Cl)cc1` yielded a PXC50 (MAX_EFFECT 7.660455487) below 4 and a PXC50 (MAX_EFFECT 9.168443497) below 4.
In the case of `Cc1nc(N2CCN(CCO)CC2)c2c(-c3ccccc3)csc2n1`, the PXC50 is, setting by setting: (MAX_EFFECT 6.12244898) below 4; (MAX_EFFECT 9.848484848) below 4.
Turning to `Cc1nc(N2CCNC(=O)C2)c2c(CC(C)C)csc2n1`, the PXC50 reads like this: (MAX_EFFECT 4.371584699) below 4; (MAX_EFFECT 6.951871658) below 4.
Turning to `CS(=O)(=O)N1CCN(c2ccc3ccc(C(=O)NCC4CC4)cn23)CC1`, the PXC50 reads like this: (BOTTOM 3.917889821, HILLSLOPE 2.161741125, MAX_EFFECT 61.66007905, TOP 61.91262666) 4.97; (BOTTOM -0.968460018, HILLSLOPE 1.661925269, MAX_EFFECT 62.22222222, TOP 66.45309128) 4.79.
As to `COCCNC(=O)c1ccc2ccc(N3CCN(S(C)(=O)=O)CC3)n2c1`, the PXC50 is 4.75 (BOTTOM 1.198316498, HILLSLOPE 2.008751015, MAX_EFFECT 51.91956124, TOP 53.93938429) and below 4 (MAX_EFFECT 47.36842105).
Turning to `O=C(O)C1CCCN1c1nc(-c2ccc(Cl)cc2)cc(C(F)(F)F)n1` (stereo not given), the PXC50 reads like this: (MAX_EFFECT 7.310704961) below 4; (MAX_EFFECT 9.138381201) below 4.
For `N[C@@H]1CCOc2c(Cl)cc(Cl)cc21`, the PXC50 reads like this: (MAX_EFFECT 3.676470588) below 2.7; (MAX_EFFECT 16.70480549) below 2.7.
`Nc1nc(CSc2ncccn2)nc2sc3c(c12)CCCC3`: the PXC50 (MAX_EFFECT 24.53333333) is below 4 and the PXC50 (MAX_EFFECT 26.98412698) is below 4.
As for `O=C1NCCCC12CCN(c1nc3c(c(C(F)(F)F)n1)CCCC3)C2` (stereo not given), the PXC50 is, setting by setting: (MAX_EFFECT 4.081632653) below 4; (MAX_EFFECT 6.313131313) below 4.
Regarding `Cc1cc(N)n(-c2nc(C)nc3sc4c(c23)CCCC4)n1`, the PXC50 is below 4 (MAX_EFFECT 11.22994652) and below 4 (MAX_EFFECT 12.02185792).
In the case of `CCN(CC)c1ccc2ccc(C(=O)N(C)C)cn12`, the PXC50 was below 4 (MAX_EFFECT 27.22222222) and below 4 (MAX_EFFECT 35.21126761).
On to `COc1ccc(-c2cc(C(F)(F)F)nc(N3CCCCC3)n2)cc1OC`, for which the PXC50 runs as follows: (MAX_EFFECT 2.702702703) below 4; (MAX_EFFECT 3.015075377) below 4.
Take `OC1CN(c2nc(C3CC3)nc3sc4c(c23)CCCC4)C1`: the PXC50 runs as follows: (MAX_EFFECT 6.914893617) below 4; (MAX_EFFECT 8.808290155) below 4.
In the case of `CN(C)C(=O)N1CCN(c2ccc3ncc(-c4ccc5onc(N)c5c4)n3n2)CC1`, the PXC50 (MAX_EFFECT 21.88295165) is below 4 and the PXC50 (MAX_EFFECT 25.43859649) was below 4.
For the molecule `O=C(CC1CCCCC1)N1CCC(c2ncc3c(n2)CCNC3)CC1`, the PXC50 reads like this: (MAX_EFFECT 14.51247166) below 4; (MAX_EFFECT 29.90654206) below 4.
With `CCc1nc(NCCCOC)c2c3c(sc2n1)CCC3`, the PXC50 is, setting by setting: (MAX_EFFECT 10.43256997) below 4; (MAX_EFFECT 14.35768262) below 4.
In the case of `CCc1nc(N2CCN(c3ncccn3)CC2)c2cc(C)sc2n1`, the PXC50 (MAX_EFFECT 13.86666667) was below 4 and the PXC50 (MAX_EFFECT 15.34391534) was below 4.
Consider `Cc1nc(N[C@@H](C)C(=O)O)c2c3c(sc2n1)CCCC3`, for which the PXC50 is below 4 (MAX_EFFECT 7.446808511) and below 4 (MAX_EFFECT 9.32642487).
For the molecule `NCc1ccc(Cl)cc1Cl`, the PXC50 reads like this: (MAX_EFFECT 13.60691145) below 3; (MAX_EFFECT 15.77946768) below 3.
As for `N#Cc1cccc(Nc2nccc(N3CCC(NS(=O)(=O)c4cccc(C#N)c4)CC3)n2)c1`, the PXC50 is below 4 (MAX_EFFECT 35.34883721) and below 4 (MAX_EFFECT 46.85314685).
Consider `Cc1nc(NC(C(=O)O)C(C)C)c2c(C)c(C)sc2n1` (stereo not given), for which the PXC50 is below 4 (MAX_EFFECT 8.0) and below 4 (MAX_EFFECT 9.523809524).
